From PubChem BioAssay AID485364 (National Center for Advancing Translational Sciences (NCATS), 2010)
Out of some 360,000 compounds screened, about 11,000 (3.1%) were called active. Not shown: some 4% with an inconclusive outcome. This is one part of a sample in which actives are shown more often than they occur. Calls follow the shape of the dose curve; as a rule, active = well fitted inhibition curve with a large enough effect; inconclusive = small, poorly fitted or top-dose-only effect; inactive = no such curve, though single readings can be large or run the other way.

Each molecule was assayed against Schistosoma mansoni thioredoxin glutathione reductase (TGR) (UniProt Q962Y6) (assay: qHTS Assay for the Inhibitors of Schistosoma Mansoni Peroxiredoxins). Settings: purified TGR, DTNB reduction, TNB absorbance 405 nm; series mostly up to 114 µM; activity change, negative = inhibition: at the top concentration.
Description: Schistosomiasis is a major neglected tropical disease that currently affects over 200 million. It is caused by different species of flatworms, such as Schistosoma mansoni. Over the last century, drugs to treat the disease have evolved from potassium antimonyl tartrate, artemisinin, oxamniquine, to praziquantel, with praziquantel remaining the universally-used single drug of choice over the past three decades. However, transmission rates have changed little with praziquantel, and there is evidence for the development of drug resistant parasites. Because there is currently no suitable alternative therapy available, there is an urgent need to identify new targets and drugs for schistosomiasis treatment. Thioredoxin glutathione reductase (TGR), one uniquely positioned S. mansoni enzyme, has been identified as a major component of the worms' distinct and compressed antioxidant "firewall". TGR is a multifunctional enzyme that catalyzes the interconversion between reduced and oxidized forms of both glutathione (GSH) and thioredoxins, thus making it an attractive new antiparasitic target. Recently, a quantitative high-throughput screen of the NIH Molecular Libraries Small Molecule Repository (MLSMR, ~71K at the time of the screen in 2007) was performed using an assay that targeted both TGR and peroxiredoxin2 (Prx2, an H2O2-reducing enzymatic component of the S. mansoni redox "firewall") by following the decrease of NADPH fluorescence. […] Additional mechanistic link between exogenous NO donation and parasitic injury for the oxadiazole-2-oxide class of compounds was also expanded and better defined. Although the screen addressed both TGR and Prx2, the assay required post-screen target deconvolution for further characterization of the actives. In addition, the fluorescence assay was also subject to fluorescence interference from compound library members. We have developed a 1536-well-based kinetic HTS assay to address TGR alone. The assay followed the reduction of 5, 5'-dithiobis (2-nitrobenzoic acid) (DTNB) (Ellman's reagent) by NADPH and measured the increase in absorbance at 412 nm of the reaction product, TNB. […] This assay format can be used to screen the current MLSMR collection (with >300K compounds available) to find novel TGR inhibitors. Furoxan is a good choice to serve as a positive control in the primary HTS assay.
Three microliters of reagents (100 uM NADPH and 20 nM TGR or 100 uM NADPH as no-enzyme control) were dispensed into 1,536-well black clear-bottomed plates. Compounds (23 nL) were transferred via Kalypsys pin tool equipped with 1536-pin array (10 nL slotted pins, V&P Scientific, San Diego, CA). The plates were then be incubated for 15 min at room temperature, and 1 uL aliquot of 500 uM NADPH were added, immediately followed by a 1 uL aliquot of 15 mM DTNB to start the reaction. The plate was transferred to a ViewLux high-throughput CCD imager (Perkin-Elmer, Wellesley, MA) where kinetic measurements of the TNB absorbance were acquired using a 405 excitation filter. Throughout the screen, reagent bottles and all liquid lines were made light-tight to minimize reagent degradation. All screening operations were performed on a fully integrated robotic system (Kalypsys, San Diego, CA) containing one RX-130 and two RX-90 anthropomorphic robotic arms (Staubli, Duncan, SC). Library plates were screened starting from the lowest and proceeding to the highest concentration, and a "double-dipping" step of the highest concentration was required to access higher concentrations of compounds. Vehicle-only plates, with DMSO being pin-transferred to the entire column 5-48 compound area, were inserted uniformly at the beginning and the end of each library in order to monitor for and record any shifts in the background, which can be affected by reagent dispensers or loss in enzyme activity overtime. […]
% is scaled to controls: 0 for no effect and ±100 for the full control effect; potency is read from the fitted curve at half-maximal effect.
Also: nearly all actives have a fitted effect of over 60% in size.

Structure (SMILES) | Potency | activity change, negative = inhibition
COc1ccc(Cl)cc1-n1c(CCC(=O)O)ccc1-c1ccc(C)cc1 | 39.8 µM (active) | –
Cc1ccc(C(=O)N2CCc3cc(CNC(=O)c4ccc(Br)cc4)ccc32)cc1 | – | 2.43% (inactive)
CCc1nc2nc(C)cc(Nc3ccc(F)c(Cl)c3)n2n1 | – | 1.94% (inactive)
O=C(CSc1nc(-c2ccco2)cc(C(F)(F)F)n1)N1CCc2ccccc2C1 | 11.2 µM (active) | –
CCC(C)NC(=O)C1c2ccccc2C(=O)N1Cc1ccccc1 (centres undefined) | – | -5.66% (inactive)
O=[N+]([O-])c1cnc2ccc3ccccc3c2c1 | – | 3.12% (inactive)
Cc1ccc(-c2nnc(SCC(=O)NCc3ccccc3)nc2-c2ccc(C)cc2)cc1 | – | 0.946% (inactive)
CN(C)N=Nc1ccc2nc[nH]c2c1 | 39.8 µM (active) | –
Cc1cc(NC(=O)c2cccc(Cl)c2)ccc1-c1cc2ccccc2oc1=O | – | 8.29% (inactive)
COc1ccccc1-c1cc2nc(C)c(CCC(=O)NC3CCCCC3)c(C)n2n1 | – | 1.98% (inactive)
COc1cc(N2C(=O)CSC2=S)cc(OC)c1OC | – | 12.2% (inactive)
COc1ccc(CCNC(=O)c2ccc(CSCc3ccc(C)cc3)o2)cc1OC | – | -18.8% (inactive)
O=C(CNS(=O)(=O)c1ccccc1)N1CCN(C(=O)c2ccco2)CC1 | – | -24.4% (inactive)
Cc1cc(C)c(-c2n[nH]c3c2C(c2ccccc2F)N(CCO)C3=O)c(O)c1 (centres undefined) | – | 6.94% (inactive)
CN1CCN(C(CNC(=O)c2ccccc2F)c2ccc3c(c2)OCO3)CC1 (centres undefined) | – | -3.13% (inactive)
CCc1ccc(NC(=O)c2cnc3c(-c4ccccc4)c(C)nn3c2C)cc1 | – | -0.0334% (inactive)
CC(C)NC(=O)C1CCC(Cn2c(=O)c3sccc3n(Cc3ccc(F)cc3)c2=O)CC1 (centres undefined) | – | 2.15% (inactive)
Cc1cc(=O)[nH]c(N/N=C/c2c(C)nn(-c3ccccc3Cl)c2Cl)n1 | – | -10.1% (inactive)
O=C(CCCCn1c(=O)[nH]c2ccccc2c1=O)NCc1ccc2c(c1)OCO2 | 2.51 µM (active) | –
COc1ccc(C(=O)CSc2nnc(COc3ccccc3)n2Cc2ccco2)cc1 | 39.8 µM (active) | –
Oc1c(C(c2ccccn2)N2CCOCC2)ccc2cccnc12 (centres undefined) | 0.794 µM (active) | –
CCCCn1c(SCC(=O)N2CCC(C(=O)OCC)CC2)nc2cc(S(N)(=O)=O)ccc21 | – | -11.3% (inactive)
Cc1cc(/C=C2\SC(=Nc3ccc(N4CCOCC4)cc3)N(C)C2=O)c(C)n1-c1cccnc1 | – | -22.7% (inactive)
O=C(COC(=O)c1cccs1)NCc1cccs1 | – | 0.591% (inactive)
CCOC(=O)c1ccc(-c2ccc(C(=O)Nc3cccnc3)o2)cc1 | – | 0% (inactive)

Structure (SMILES) | Potency | activity change, negative = inhibition
C=CCN1C=C2C(=O)C(C)(OC(=O)CCc3ccccc3)C(=O)C=C2C=C1c1ccc(C#N)cc1 (centres undefined) | – | -25.6% (inactive)
CCOc1ccc(NC(=O)CC2C(=O)N(c3cccc(OC)c3)C(=O)N2C2CCCCC2)cc1 (centres undefined) | – | -8.02% (inactive)
COC(=O)c1cccc(N(C(=O)c2ccco2)C(C(=O)NC2CCCC2)c2ccco2)c1 (centres undefined) | 44.7 µM (active) | –
CCOC(=O)C1(Cc2ccccc2C)CCCN(C(=O)CCc2c(C)noc2C)C1 (centres undefined) | – | -9.49% (inactive)
CCOc1ccccc1NC(=O)CN1CCN(S(=O)(=O)c2ccc(Br)cc2)CC1 | – | -1.12% (inactive)
O=C(NCc1ccco1)c1cc2sccc2n1Cc1ccc(F)cc1 | – | -20.7% (inactive)
COc1ccc(C(=O)NC(=S)NC2CCCCC2)cc1 | 1.41 µM (active) | –
Cc1ccc(/C=C/C(=O)Nc2ccc([N+](=O)[O-])c(NC(=O)/C=C/c3ccc(C)o3)c2)o1 | 22.4 µM (active) | –
COC(=O)C1=C(c2ccccc2)c2ccccc2S(=O)(=O)N1CC(=O)Nc1ccccc1C(F)(F)F | – | -1.13% (inactive)
COCCNC(=O)c1ccc2c(c1)N=C(C)c1cc(C)ccc1S2 | – | 6.6% (inactive)
O=C(CSc1nccn1-c1ccc(F)cc1)Nc1cccc2ccccc12 | – | -0.677% (inactive)
CCOCCCNC(=O)c1c(NC(=O)Cc2coc3ccc(C)cc23)sc2c1CCC2 | – | 54% (inactive)
CCOC(=O)c1cc2c(=O)n3ccccc3nc2n(CC2CCCO2)c1=NC(=O)c1ccc(C(C)(C)C)cc1 (centres undefined) | – | 1.91% (inactive)
CC1CCCN(Cc2nc3c(c(=O)n(C)c(=O)n3C)n2CC(=O)c2ccccc2)C1 (centres undefined) | – | -0.23% (inactive)
CC(C)OCCCNC(=O)c1ccc(C2SCC(=O)N2Cc2ccco2)cc1 (centres undefined) | 25.1 µM (active) | –
COc1ccc(Cl)cc1NC(=O)c1sc2nc3c(cc2c1N)CN(C)CC3 | – | 0.374% (inactive)
Cc1ccc(-c2nc(CS(=O)CC(=O)NC3CCCC3)c(C)o2)cc1 (centres undefined) | 22.4 µM (active) | –
COc1ccc(N2C(=O)C3C(C2=O)C(C(=O)c2ccccc2)N2CCCC32)cc1 (centres undefined) | 22.4 µM (active) | –
C=CCN(CC=C)CCOc1ccccc1[N+](=O)[O-] | – | -4.88% (inactive)
O=C(CCCN1C(=O)/C(=C/c2cccs2)SC1=S)Nc1ccc(O)cc1 | – | -9.78% (inactive)
CCOc1ccc(N(Cc2ccccc2)C(=O)c2nc(S(C)(=O)=O)ncc2Cl)cc1 | 8.91 µM (active) | –
CC1=C(C(=O)Nc2ccccc2)C(c2ccc(C)cc2)n2nc(SCc3ccccc3C)nc2N1 (centres undefined) | – | 4.56% (inactive)
Cc1ccc(CCNC(=O)Cn2c(-c3cccs3)cc3cc(F)ccc32)cc1 | – | -2.72% (inactive)
Cc1cc(OC(C)C(=O)Nc2sc3c(c2C(N)=O)CCCC3)ccc1Cl (centres undefined) | – | 11.2% (inactive)
